This is a sample that favours compounds with a hit; in the whole collection about 0.86% have one here.
HIV TAR-Tat – HIV-1 TAR-Tat binding disruption. HIV-1 TAR RNA, Tat peptide displacement FRET; hits give high values. z-score (no concentration beside the values). 100,000 compounds, 0.6% hits; active means z-score of 3 or more in at least 2 runs
CDC25B CDK2 inh – human CDC25B-CDK2/CyclinA binding inhibition. AID 1259370. 94,000 compounds, 0.72% hits. z-score (no concentration beside the values). HTRF CDC25B-CDK2/CyclinA binding, anti-His/anti-Flag; hits give high values; in the data active means z-score above about 3.2
* marks the source's active call; other numbers are inactive results; . = not tested or not shown; ! = not active in a repeat.

SMILES	HIV TAR-Tat	CDC25B CDK2 inh
O=S(=O)(Nc1ccc(Cl)cn1)c1cc(-c2noc(C3CC3)n2)cs1	0.59	.
O=C1CC(c2ccco2)Cc2[nH]c(=O)c(-c3nc(-c4ccc(Oc5ccccc5)cc4)cs3)cc21 (configuration not stated)	0.71	16
O=C(NC1CCCCC1)C1COc2ccccc2C1 (configuration not stated)	0.36	.
COCCn1c(C)cc(C(=O)C(=O)Nc2nnc(-c3cccs3)s2)c1C	2.9	-2.3
COc1ccc2c(c1)c(=O)oc1cc3oc(C)c(-c4ccccc4)c3cc12	-1.6	-1.6
Cc1cc(=O)[nH]c(Nc2ccc3c(c2)OCO3)n1	2.1	-2.1
CCc1ccccc1N1CSC2=C(C#N)C(c3cccs3)CC(=O)N2C1 (configuration not stated)	-0.35	6.7*
COc1ccc(-c2nc3c(C#N)c[nH]n3c2NC2CCCC(C)C2C)cc1 (configuration not stated)	2	-1.3
O=C(Nc1cnc2ccccc2c1)c1ccco1	0.67	.
COc1ccc(C(=O)Cn2c3ccccc3n3nc(-c4ccco4)nc23)cc1OC	0.31	-1.2
O=C(O)CCCSc1ccsc1[N+](=O)[O-]	0.62	.
COc1ccc(C(=O)Cn2c3ccccc3n3nc(-c4ccco4)nc23)cc1	7.1*	-5.4
CS(=O)(=O)N1CCN(c2ccc(NC(=O)CN3C(=O)c4ccccc4S3(=O)=O)cc2)CC1	0.69	1.2
O=C(O)c1cc(N2C(=O)C3CCCCC3C2=O)ccc1Cl (configuration not stated)	1	.
O=C1C=CC2=C3c4cc(O)c(O)cc4CC3(O)COC2=C1O (configuration not stated)	20*	.
CCc1cccc(NS(=O)(=O)c2c(C)nc3sc4cc(C)ccc4n3c2=O)c1	0.52	.
O=C(c1noc2c1COc1ccccc1-2)N1CCCC1	0.96	-1.2
CNc1nc2cccnc2s1	.	8.2*
CCOC(=O)c1cnc2ccc(Br)cc2c1NCc1ccco1	-1.2	-3.2
CC(=O)Nc1sc2c(c1C#N)CCCC2	0.23	0.23
Oc1cc(O)c2c(c1)O[C@H](c1cc(O)c(O)c(O)c1)[C@H](O)C2	30*	.
Cc1ccc(C)n1-c1ccc(O)c(C(=O)O)c1	33*	-0.09
CC(C)Nc1cc(N2CCN(C)CC2)c2noc3c2c1C(=O)c1ccccc1-3	9.7*	1.5
CCCCOC(=O)c1c(N)n(-c2ccc(OC)cc2)c2nc3ccccc3nc12	0.97	11*
CCC(C)(C)C1CCC(=O)C(C2(O)C(=O)Nc3ccccc32)C1 (configuration not stated)	.	-1.4
SMILES	HIV TAR-Tat	CDC25B CDK2 inh
COC(=O)c1nnn(CC(=O)Nc2ccccc2)c1C(=O)OC	.	-0.41
O=c1cnnc(Nc2ccc3c(c2)OCCO3)[nH]1	2	-1.3
CC1CC(=O)Nc2cc(S(=O)(=O)Nc3cccc(Cl)c3)ccc2S1 (configuration not stated)	1.4	.
COc1cc2nc(N3CCCN(C)CC3)nc(NC3CCN(Cc4ccccc4)CC3)c2cc1OC	5.1*	0.41
Cn1cc(-c2cc3n(n2)CCCN3C(=O)CCC(=O)N2CCN(c3ccccn3)CC2)c2ccccc21	1.2	.
CCOc1c(C(=O)OC)sc2ccc(N)cc12	-1.9	7.7*
Nc1n[nH]c2cc(=O)[nH]c(O)c12	.	-0.59
O=C(CN1C(=O)c2cccnc2Sc2ccccc21)Nc1ccc2c(c1)OCCO2	0.53	.
COc1ccc(Br)cc1CNC(=O)Cn1nc(C)n2c(cc3occc32)c1=O	1.1	12*
NC(=O)C1CCN([C@H]2CS(=O)(=O)C[C@@H]2S(=O)(=O)c2ccc(Cl)cc2)CC1	0.76	0.72
O=C(Nc1ccc(-n2nncc2-c2ccco2)cc1)c1cnc2n(c1=O)CCS2	7.3*	.
Cc1nc(-c2ccccc2)c(-c2ccccc2)s1	1.7	-0.54
CCN(CC)C(=O)Nc1ccc2snnc2c1	1.1	9.1*
CCCCN1C(C(=O)c2ccccc2)=C(OC(=O)C(C)C)c2ccccc2S1(=O)=O	0.11	-0.83
N#CC1=C2SCN(c3ccccc3)CN2C(=O)CC1c1cccc(Br)c1 (configuration not stated)	-3.3	6.9*
CN(CC(=O)N1CCN(C2CCCC2)CC1)S(=O)(=O)c1ccc2c(c1)CCCC(=O)N2	0.28	.
CC(=O)N1N=C(CSc2nnc(-c3ccccc3)n2-c2ccccc2)OC1c1ccc(C)o1 (configuration not stated)	0.39	.
CCOC(=O)c1cc(S(=O)(=O)N2CCn3c2nc2ccccc23)cn1C	.	-0.66
COc1cc2c(cc1OC)C1=C(C#N)CN(c3ccc(C)c(C)c3)CN1CC2	0.35	15*
Cn1c(=O)[nH]c2nnc(-c3cccnc3)nc2c1=O	0.12	-1.7
Nc1ccc(-c2nc3ccc(N)cc3s2)cc1	1.8	-3.9
O=C(Nc1cccnc1)C1=Cc2sc3c(c2CS1)CCCC3	-1.1	.
O=C(O)CNc1cc(N2CCCC2)c2noc3c2c1C(=O)c1ccccc1-3	-5.6	5.5*
Cc1ccc(N2CSC3=C(C#N)C(c4ccccc4)CC(=O)N3C2)cc1Cl (configuration not stated)	-5.7	5.6*
Cc1cc(C(=O)O)ccc1-n1c(C)ccc1C	.	-1.1
SMILES	HIV TAR-Tat	CDC25B CDK2 inh
COC(=O)c1ccc2c(c1)C1C=CCC1C(c1cccc3ccccc13)N2 (configuration not stated)	-14	-0.77
O=C1Nc2c(C(=O)O)cccc2C1=O	21*	1.4
Cc1ccc(Nc2nc(-c3ccc(O)cc3)cs2)nc1	1.9	-1.6
O=C1c2cccnc2C(=O)N1Cc1ccc(S(=O)(=O)NCCc2ccc(Cl)cc2)cc1	0.08	.
CCOc1ccccc1N1CC(c2nc3ccccc3n2CC(C)C)CC1=O (configuration not stated)	0.95	-2.3
COc1ccc2nc(NC(=O)CCCCC(=O)Nc3nc4ccc(OC)cc4s3)sc2c1	.	-2.3
Cc1cc(C)n(Cc2c(C(=O)NCCc3cccs3)noc2C)n1	1.4	.
CC1CCC(NC(=O)C2(C)Cn3c(ccc3-c3ccco3)C(=O)N2CC2CCCO2)CC1 (configuration not stated)	-7.2	.
O=c1c(O)c(-c2ccc(O)c(O)c2)oc2cc(O)cc(O)c12	28*!	-1.9
Fc1ccc(-c2cn3ccccc3n2)cc1	1.2	1.2
O=C(NCc1cccs1)C1C2C=CC3(CN(CCCN4CCOCC4)C(=O)C13)O2 (configuration not stated)	.	-0.59
NC(C(=O)O)C1CCCCC1 (configuration not stated)	.	-0.39
CC(C)(C)c1nnc2sc(/C=C/c3ccco3)nn12	-2.2	-1.5
CC1CCC(NS(=O)(=O)c2ccc3[nH]c(=O)ccc3c2)CC1 (configuration not stated)	32*	.
CSc1nnc(S/C(C(C)=O)=C(/C)O)s1	.	16*
O=C(O)CSc1c2c(nc3cc(C(=O)NCC4COc5ccccc5O4)ccc13)CCCC2 (configuration not stated)	-1.1	1.1
COc1ccc(C2OC(c3cc(Br)ccc3OC(C)=O)=NN2C(C)=O)cc1OC (configuration not stated)	0.89	.
O=S(=O)(NCC1CCCO1)c1ccc(S(=O)(=O)N2CCN(c3ncccn3)CC2)cc1 (configuration not stated)	0.38	-1.7
COc1ccc2c(c1)OCC(Cc1ccc(OC)c(OC)c1)C2=O (configuration not stated)	14*	.
CC(Cc1ccc(O)c(O)c1)C(C)Cc1ccc(O)c(O)c1 (configuration not stated)	6.2*	.
O=S(=O)(c1cnc[nH]1)N1CCN(c2ccc(N3CCOCC3)nn2)CC1	1.1	.
CCc1nnc2sc(/C=C/c3ccco3)nn12	8.4*	-1.1
